IL1B secr inh: blocks inflammasome-driven IL-1 beta release | AID 743279 | activity change, % at 57.5 µM | 4.7% of 360,000 active | THP-1 LPS/ATP IL-1B secretion, AlphaLISA, 16 h; hits give low values; in the data active means activity change below about -50%; inconclusive means mostly about -30% to -49%
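Secreted IL-1B measured by AlphaLISA bead assay after 16 h compound exposure of THP-1 cells; compounds (final up to 57.5 uM) added 1 h before LPS (250 ng/mL) and ATP (1.25 mM) stimulation; lower signal means less secretion.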
DT40 TDP1 CPT: DT40-hTDP1 cell growth loss with CPT; chicken DT40 Tdp1-/-;hTDP1 cells + 20 nM CPT, ATP luminescence, 48 h; 12% of 420,000 active; Potency, µM (top dose mostly 46.2 µM), without a hit: at the top dose activity change, negative = growth inhibition, most hits filed as inhibitors; AID 686979; further: potency means the concentration at half of the fitted maximal effect; nearly all actives have a fitted effect of over 55% in size
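Chicken DT40 Tdp1-/- cells stably complemented with human TDP1 were seeded at 400 cells/well in medium containing 20 nM camptothecin, exposed to pin-transferred compounds, and grown at 37 °C for at least 48 hr. Viability was read as ATP luminescence.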
DT40 TDP1 no CPT: qHTS for Inhibitors of human tyrosyl-DNA phosphodiesterase 1 (TDP1): qHTS in cells in absence of CPT; DT40 Tdp1-/- hTDP1 cells, no CPT, ATP luminescence, 48 h; Potency, µM (highest dose often 46.2 µM), for inactives: at the highest dose activity change, negative = growth inhibition, actives largely listed as inhibitors; 15% of 420,000 active; AID 686978, 2013; further: potency means the concentration at half of the fitted maximal effect; nearly all actives have a fitted effect of over 55% in size
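A cellular qHTS used chicken DT40 cells lacking endogenous Tdp1 but carrying stably transfected human TDP1. Compounds were applied without camptothecin, and cell growth kinetics were judged by ATP-dependent luminescence after ≥48 hr.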
HT1080-NT tox: kills 2HG-producing HT-1080-NT fibrosarcoma cells. HT-1080-NT fibrosarcoma viability, CellTiter-Glo ATP luminescence, 48 h. Potency, µM (top dose mostly 46.1 µM), without a hit: top-dose activity, negative = less viability, usual class: cytotoxic. 1.6% of 360,000 active. AID 686970;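 further: NT is the 2HG producing partner of a matched IDH1 knockdown line; potency means the concentration at half of the fitted maximal effect; 0% = DMSO-treated cells and -100% = media-only wells without cells; nearly all actives have a fitted effect of over 55% in size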
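Fibrosarcoma NT cells, 750 per well in 5% FBS RPMI, were exposed to compound for 48 hours. Viability: CellTiter-Glo luminescence.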
HT1080 IDH1KD tx: toxicity to HT-1080 IDH1 knockdown cells (counter line). HT-1080 IDH1 knockdown viability, ATP luminescence, 48 h. Potency, µM (top dose mostly 46.1 µM), for inactives: top-dose activity, negative = toxicity, actives largely listed as cytotoxic. 2% of 360,000 active. AID 686971;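 further: potency means the concentration at half of the fitted maximal effect; 0% = DMSO wells and -100% = cell-free medium wells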
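In this qHTS, HT-1080 cells depleted of IDH1 are exposed for 48 h at 37 °C to compound titrations. Toxicity is scored from CellTiter-Glo luminescence, with DMSO as full viability and medium alone as none.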
Active calls of the source: *; ? = inconclusive; nt = not tested or not shown; [ ] = another dose, or the depositor's remark. A selection: hits, their analogues and other compounds. The true share with any hit is near 19%. Unless noted, the call rests on the fitted dose curve; in most records, active means well fitted curve in the direction sought with a large enough effect; inconclusive means small, poorly fitted or top-dose-only effect, or another doubt; inactive means no such curve, though single readings can be large; an effect the other way counts as inactive or inconclusive. Unless noted, on the % scale 0 is the no-effect control and ±100 the full control effect.

SMILES | IL1B secr inh | DT40 TDP1 CPT | DT40 TDP1 no CPT | HT1080-NT tox | HT1080 IDH1KD tx
Cc1ncc2c(c1CNC(=O)c1ccc3c(c1)OCO3)CCN(C(=O)c1cccc(-n3cccn3)c1)C2 | nt | 0%[9.04 µM] | -22% | nt | nt
O=Cc1ccc(O)c2ncccc12 | -98* | 0.65µM* | 0.58µM* | 2.3µM* | 3.7µM*
COc1cc(C(=O)OCC(=O)NC2CCS(=O)(=O)C2)ccc1OCc1c(C)noc1C (configuration not stated) | 8 | 2% | 2% | 10% | 7%
O=C(NC(=S)NCC1CCCO1)c1ccccc1Br (configuration not stated) | 6 | 9% | 12% | 13% | 20%
COc1ccccc1N1CC(C(=O)Nc2ccc(C)c(S(=O)(=O)N3CCOCC3)c2)CC1=O (configuration not stated) | -4 | 5% | -12% | 12% | 8%
CCC(CO)Oc1cc(NCc2ccccn2)c2ncn(C(C)C)c2c1 (configuration not stated) | 4 | -21% | -7% | 0% | 1%
Cc1ccc(NN2C(=O)C=C(c3ccccc3)C2=O)cc1 | -28 | 5.8µM* | 7.3µM* | 23µM* | 16µM*
COc1ccc(C(=O)C2CCN(C(=S)Nc3ccc(F)cc3)CC2)cc1 | -63* | -28% | -13% | 1% | 0%
CCc1ccc(CN2CCCC(CNC(=O)c3cccc(OC)c3OC)C2)cc1 (configuration not stated) | -7 | -7% | -22% | -3% | -1%
Cc1ccccc1CN1CCN(Cc2ccccc2C(F)(F)F)CC1 | 28 | ? | ? | 6% | -27%
CCCOc1ccc(N2C(=O)CC(SC(=N)N3N=C(c4ccccc4)CC3c3ccccc3)C2=O)cc1 (configuration not stated) | 0 | 18µM* | 18µM* | 11% | -1%
CCCc1cc(=O)[nH]c(SCC(=O)Nc2sc3c(c2C#N)CCC(C)C3)n1 (configuration not stated) | 12 | -27% | -22% | -11% | -19%
CC(=O)c1cccc(NC(=O)c2ccc3c(Cl)c4c(nc3c2)CCCC4)c1 | -21 | ? | 23µM* | 27% | 25%
CS(=O)(=O)N(Cc1ccccc1)c1ccccc1C(=O)O | 3 | 6% | 2% | 27% | 22%
CCCCC[C@@H](C)N1C[C@H](COCc2ccccc2)Oc2cc(N3CC[C@H](O)C3)ccc2S1(=O)=O | -17 | ? | ? | ? | ?
CC(C)CCn1c(=O)c2sccc2n2c(CCCC(=O)NCCc3ccccc3)nnc12 | nt | 15µM* | 15µM* | nt | nt
CC(C)CN(C(=O)COC(=O)c1cc2c(s1)CCC2)C1CCS(=O)(=O)C1 (configuration not stated) | -2 | 5% | -9% | 9% | 21%
O=C(COc1ccc(Cl)cc1)OCc1cc(=O)n2nc(C3CC3)sc2n1 | nt | -15% | -6% | nt | nt
O=c1c2cc(C(F)(F)F)ccc2sn1-c1ccccc1 | 2 | 5.2µM* | 5.2µM* | -16% | -5%
C[C@@H]1[C@H](c2ccccc2)OCCS(=O)(=O)N1Cc1cccc(C(F)(F)F)c1 | nt | ? | 18µM* | nt | nt
Cc1ccc2nc(NC(=O)CCn3c(=O)sc4ccccc43)sc2c1 | 27 | 18µM* | ? | 1% | -6%
O=C(NCc1ccccn1)c1ccc(-c2ccccc2)cc1 | ? | 13% | -1% | 8% | -10%
CCc1c(N)nc(N)nc1Nc1ccccc1Cl | 18 | 18µM* | 21µM* | ? | -18%
O=C1CC(C(=O)Nc2cccc(Cl)c2)n2ncnc2N1 (configuration not stated) | 13 | 5% | 11% | 6% | 7%
CCCc1cc(CN2CCOCC2)c(O)c(CN2CCOCC2)c1O | ? | 15µM* | 18µM* | 13% | ?
SMILES | IL1B secr inh | DT40 TDP1 CPT | DT40 TDP1 no CPT | HT1080-NT tox | HT1080 IDH1KD tx
Brc1ccc(-c2csc(-c3ccncc3)n2)cc1 | 15 | -19% | -16% | 5% | 11%
COc1ccc(-c2cc(C(F)(F)F)n3nc(C(=O)Nc4c(C)n(C)n(-c5ccccc5)c4=O)c(Cl)c3n2)cc1 | 14 | ? | ? | 8% | 12%
O=C(Nc1nc(COc2ccccc2)cs1)C12CC3CC(CC(C3)C1)C2 | -28 | 22µM* | ? | 6.3µM* | ?
COc1cc(N(C)C)ccc1/C=C/c1ccnc2ccccc12 | nt | 10µM* | 25µM* | nt | nt
Cc1ccc(-c2[nH]c3ccccc3c2SCCNC(=O)c2cc3ccccc3oc2=O)cc1 | 0 | ? | ? | ? | ?
O=C(Nc1nc(N2C(=O)c3ccccc3C2=O)n(-c2ccccc2)n1)c1ccc(Cl)cc1 | -9 | -6% | -11% | -9% | -8%
Cc1cccc(C2CC(c3ccc(Br)cc3)Nc3nc(N)nn32)c1 (configuration not stated) | -14 | 21µM* | 23µM* | 2% | 0%
COc1ccc(CCNC(=O)CN(c2cc(C)cc(C)c2)S(=O)(=O)c2c(C)noc2C)cc1OC | -4 | ? | 18µM* | 11% | 18%
CCCC[C@H]1COCCS(=O)(=O)N1Cc1ccc(C)cc1 | nt | ? | 26µM* | -2% | -6%
CCOC(=O)c1cc2c(ccn2-c2ccc(F)cc2)n1CC(=O)N1CCN(C(=O)c2ccco2)CC1 | 0 | ? | 12µM* | -3% | -8%
COc1ccc(NC(=S)N2CCC(C(=O)c3ccc(C)cc3)CC2)cc1 | -23 | ? | 8.2µM* | -1% | -14%
Cc1noc(C)c1COC(=O)CCc1nc2ccccc2s1 | -1 | -14% | -10% | 24% | 16%
CCCCCNC(=O)C1CCC(Cn2c(=S)[nH]c3ccccc3c2=O)CC1 (configuration not stated) | 5 | -20% | -4% | 0% | 5%
Cc1ccc(NC(=O)C2CCN(S(=O)(=O)c3ccc(N4CCCC4=O)cc3)CC2)cc1Cl | -5 | 5.8µM* | 4.1µM* | ? | ?
O=C(Nc1ccc(Br)cc1)c1cc([N+](=O)[O-])cc([N+](=O)[O-])c1 | -101* | 4.6µM* | ? | -10% | 0%
COc1ccccc1NC(=O)C(=O)NCCC1CCCCN1S(=O)(=O)c1cccs1 (configuration not stated) | -17 | 29µM* | 18µM* | -22% | -17%
CC(=O)c1cccc(NC(=O)c2cc3nc(-c4ccc(Br)cc4)cc(C(F)(F)F)n3n2)c1 | nt | 6.5µM* | 6.5µM* | nt | nt
CC1(C)CC[C@]2(C(=O)n3ccnc3)CC[C@]3(C)[C@H](C(=O)C=C4[C@@]5(C)C=C(C#N)C(=O)C(C)(C)[C@@H]5CC[C@]43C)[C@@H]2C1 | -100* | 0.58µM* | 0.65µM* | 4.1µM* | 3.7µM*
COc1ccc(C(=O)NC2CCN(C(=O)NCc3ccccc3)CC2)cc1 | 2 | 6% | -4% | 15% | 9%
COc1ccc(NC(=O)Cn2c3ncccc3c(=O)n2-c2ccc(C)c(C)c2)c(OC)c1 | nt | -13% | -24% | nt | nt
CCOc1ccccc1NC(=O)c1ccc2c(=O)n3c(nc2c1)CCCCC3 | ? | 16µM* | ? | 2% | 10%
